Screening results from PubChem BioAssay.
WRN helicase inh: blocks human WRN helicase. WRN helicase unwinding, fluorescent forked duplex, kinetic. Potency, µM (titrated, usually from 114 µM), for inactives: at the top dose activity change, negative = inhibition, most hits filed as inhibitors. actives 0.46% (n = 360,000); note: % is set by controls: 0 for no effect and ±100 for the full control effect; nearly all actives have a fitted effect of over 55% in size
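Screening of the MLSMR collection measured strand separation of a quenched forked DNA duplex (100 nM) by 20 nM WRN with 2 mM ATP, all final. Compounds were preincubated with enzyme 15 min at room temperature.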
Pol kappa inh: blocks human DNA polymerase kappa activity | purified Pol kappa, fluorescent DNA synthesis assay, 10 min | actives 0.53% (n = 400,000) | Potency, µM (top dose mostly 107 µM), for the others: at the highest dose activity, negative = inhibition, actives largely listed as inhibitors | Q9UBT6; note: % is set by controls: 0 for no effect and ±100 for the full control effect
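Readout: fluorescence, taken kinetically at 0 and 10 min. Conditions: 10 nM Pol kappa, 15 min RT compound preincubation, 50 nM substrate final. Controls: enzyme-free buffer wells.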
FEN1 inh: inhibitors of human flap endonuclease 1 | P39748 | Recombinant FEN1 flap cleavage, fluorescence, 15 min | Potency, µM (top dose mostly 114 µM), without a hit: top-dose activity change, negative = inhibition, actives largely listed as inhibitors | actives 0.35% (n = 390,000) | AID 588795; note: % is set by controls: 0 for no effect and ±100 for the full control effect; nearly all actives have a fitted effect of over 65% in size
Target sequence (P39748 whole entry, looked up): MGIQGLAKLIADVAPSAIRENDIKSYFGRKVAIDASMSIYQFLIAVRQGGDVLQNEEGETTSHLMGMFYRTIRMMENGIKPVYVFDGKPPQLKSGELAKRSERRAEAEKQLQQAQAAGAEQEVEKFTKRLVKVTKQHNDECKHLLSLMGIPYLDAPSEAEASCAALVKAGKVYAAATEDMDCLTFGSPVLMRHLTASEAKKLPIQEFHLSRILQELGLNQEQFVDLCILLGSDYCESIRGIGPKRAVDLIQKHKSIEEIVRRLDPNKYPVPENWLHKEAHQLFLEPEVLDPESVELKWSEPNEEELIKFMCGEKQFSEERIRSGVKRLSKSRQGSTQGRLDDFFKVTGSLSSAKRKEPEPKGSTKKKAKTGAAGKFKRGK
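Steps: FEN1 (10 nM) dispensed; compound added by pin tool; 15 min at room temperature; substrate added to 50 nM final; reads at 0 min and 15 min; data normalized and fitted (four-parameter Hill).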
POLB inh: inhibitors of human DNA polymerase beta | P06746 | Pol beta primer extension/strand displacement, fluorescence kinetic | Potency, µM (doses to about 114 µM), without a hit: at the highest dose activity change, negative = inhibition, actives largely listed as inhibitors | actives 1.3% (n = 340,000); note: % is set by controls: 0 for no effect and ±100 for the full control effect
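Enzyme-only controls used 10 nM Pol beta; buffer lacking enzyme served as negative control. Compound preincubated 15 min, then 50 nM substrate added; 0 and 10 min reads at room temperature.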
Pol eta inh: DNA polymerase eta (human) inhibition; Potency, µM (titrated, usually from 114 µM), inactives show at the highest dose activity change, negative = inhibition, usual class: inhibitors; actives 1.2% (n = 390,000); recombinant Pol eta, fluorescent DNA replication assay; note: % is set by controls: 0 for no effect and ±100 for the full control effect
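Pol eta (10 nM) was preincubated with compounds for 15 min at room temperature, after which fluorescent replication substrate (50 nM final) was added to start the reaction. Fluorescence was read kinetically at 0 and 10 min.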
POLI inh: inhibitors of human DNA polymerase iota. Q9UNA4. Pol iota fluorescent replication assay, 10 min. Potency, µM (series often up to 115 µM), for the others: at the highest dose activity, negative = inhibition, most hits filed as inhibitors. actives 1% (n = 390,000)
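Fluorescent replication assay read twice, at 0 min and 10 min after adding 50 nM (final) substrate. Enzyme (10 nM) and compounds were first incubated 15 min at room temperature; enzyme-free buffer wells were negative controls.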
Active calls of the source: *; ? = inconclusive; nt = no result given; [ ] = another dose, or the depositor's remark. This is a sample that favours compounds with a hit; in the whole collection about 2.4% have one here. Calls come from the whole dose curve; as a rule, active = well fitted curve in the direction sought with a large enough effect; inconclusive = small, poorly fitted or top-dose-only effect, or another doubt; inactive = no such curve, though single readings can be large; an effect the other way counts as inactive or inconclusive. Potency is the fitted concentration of half-maximal effect.

SMILES	WRN helicase inh	Pol kappa inh	FEN1 inh	POLB inh	Pol eta inh	POLI inh
CC1CCC(NC(=O)c2nn(C)c(=O)c3ccccc23)CC1 (centres undefined)	4.8%	nt	nt	nt	-14.7%	nt
O=C(O)/C=C\c1cc2c(cc1[N+](=O)[O-])OCO2	-7.1%	6.8%	0.9%	6.7%	-18.3%	31.1%
Cc1[nH]c(=O)[nH]c(=O)c1S(=O)(=O)Nc1ccc(Br)cc1F	5.5%	1.2%	-0.2%	4.2%	-3.0%	2.2%
Cc1ccc(OCc2cc(=O)n3c(-c4ccccc4)csc3n2)cc1	nt	?	0.9%	20µM*	?	56.2µM*
O=C(/C=C/c1ccco1)N(Cc1ccccc1F)C1CCS(=O)(=O)C1 (centres undefined)	-10.8%[11.6 µM]	-22.2%	9.9%	?	?	50.1µM*
Nc1nc(SCC(=O)N2N=C3/C(=C\c4ccco4)CCCC3C2c2ccco2)n[nH]1 (centres undefined)	-2.3%[11.6 µM]	-32.1%	4.1%	nt	?	39.8µM*
COc1ccccc1NS(=O)(=O)c1cc(NC(=O)CNC(=O)c2ccccc2)ccc1C	-28.8%	-15.6%	-3.0%	24.9%	-14.1%	-0.5%
O=c1cc(CN2CCN(c3ccccc3O)CC2)nc2sccn12	-31.3%	-12.4%	2.3%	?	20µM*	44.7µM*
O=C(Nc1nnc(C2CCCCC2)s1)C1CC(=O)N(c2ccc(F)cc2)C1 (centres undefined)	-2.9%	5.5%	3.6%	21.8%	-22.5%	48.2%
Cc1nc(-c2cccc(NC(=O)c3ccc(-n4nccc4C)cc3)c2)cs1	-11.3%	-13.6%	10.6%	nt	-8.5%	-8.0%
COc1ccccc1N1CCN(S(=O)(=O)c2ccc(-n3cnnn3)c(C)c2)CC1	-14.5%	-5.3%	-9.3%	-18.6%	-20.4%	5.5%
CCc1ccc(N2CCn3c2nc2c3c(=O)n(CCc3ccccc3)c(=O)n2C)cc1	nt	-19.9%	-3.2%	-0.2%	-10.0%	3.1%
Cc1ccc(NC(=O)c2ccc(NCCc3ccccc3)c([N+](=O)[O-])c2)cc1F	-19.9%[57.1 µM]	-18.2%	-1.7%	5.3%	-14.6%	17.8%
COc1ccc2ccc3c(c2c1)N=CC1(O3)N(C)c2ccccc2C1(C)C (centres undefined)	79.4µM*	-10.3%	?	?	-17.5%	5.01µM*
Cc1ccc(C(=O)NN2C(=O)c3ccc(S(=O)(=O)c4ccc(C(=O)O)cc4)cc3C2=O)cc1	-20.9%	-11.7%	-0.6%	?	-17.7%	86.8%
CN(C)CCN(C(=O)/C=C/c1cccs1)c1nc2c(F)cc(F)cc2s1	-30.4%	-7.5%	17.1%	39.8µM*	-38.2%	?
CCOc1ccc(C(=O)NCC(=O)NNC(=O)C2COc3ccccc3O2)cc1OCC (centres undefined)	3.5%	-1.4%	-0.5%	nt	-1.8%	11.8%
CC(=O)c1cccc(CN2CCCC(C(=O)Nc3ccc(-c4ccco4)cc3)C2)c1 (centres undefined)	-1.5%	-6.5%	-0.1%	-2.2%	?	44.7µM*
COCCN1C(=S)N[C@@H](c2cccc(F)c2)C(C(=O)OC)=C1C	nt	nt	nt	1.6%	nt	nt
C=CCn1c(COc2ccc(F)cc2)nnc1SCC(=O)NC1CCCC1	3.1%	4.3%	0.7%	nt	-9.6%	21.9%
Cc1[nH]c2ccccc2c1/C=N/Nc1nncn1N	-2.4%	-5.2%	0.5%	?	-23.1%	5.01µM*
Cc1cc(C)c(NC(=O)CN(c2ccccc2)S(=O)(=O)N(C)C)c(C)c1	-13.0%[57.1 µM]	?	-0.3%	35.5µM*	?	89.1µM*
COc1ccc(/C(C)=N\NC(=O)CNC(=O)C(c2ccccc2)c2ccccc2)cc1OC	-5.5%	-13.0%	-6.5%	1.7%	-11.4%	23.9%
O=C(COC(=O)c1cc2c(s1)CCCC2)Nc1ccc(Cl)cn1	0.3%	6.9%	-4.7%	-25.4%	-2.2%	21.1%
Cc1cccc(N(C(=O)c2csnn2)C(C(=O)NCc2ccccc2)c2cccs2)c1 (centres undefined)	3.9%	2.3%	-14.5%	24.4%	-16.0%	12.7%
SMILES	WRN helicase inh	Pol kappa inh	FEN1 inh	POLB inh	Pol eta inh	POLI inh
CC(C)(O)P(=O)(O)CCc1ccccc1	-18.7%	3.5%	-1.6%	22.8%	-15.0%	154.9%
CCOc1cc(C2NC(=O)c3c(sc4c3CCN(C)C4)N2)ccc1OC(=O)c1ccccc1Cl (centres undefined)	nt	-20.9%	89.1µM*	2.9%	-16.2%	?
COc1cccc(C2c3[nH]c4ccccc4c3C[C@H]3C(=O)N(C4CC4)CC(=O)N23)c1 (some centres undefined)	-1.3%	5.8%	17.1%	1.1%	?	31.6µM*
O=C(C[N+]12CN3CN(CN(C3)C1)C2)c1ccc(Cl)cc1	nt	1.4%	14.4%	nt	nt	-4.8%
CCn1c(=O)c(-c2cc(=O)[nH][nH]2)c(O)c2ccccc21	-7.2%	-17.2%	0.9%	-10.9%	-8.2%	2.1%
COc1cc2ccccc2cc1C(=O)Nc1ccc(O)cc1	-13.6%	-6.0%	6.4%	22.4µM*	-3.1%	66.4%
O=C1C(c2ccccc2)=[N+]([O-])c2ccccc21	70.8µM*	-24.7%	?	nt	?	8.91µM*
Nc1nc(SCC(=O)N2N=C3/C(=C/c4ccco4)CCCC3C2c2ccco2)n[nH]1 (centres undefined)	-3.6%	-25.2%	-7.2%	4.6%	?	44.7µM*
O=C(CNC(=O)N1CC(=O)Nc2ccccc21)Nc1cc(Cl)ccc1Cl	1.0%[11.6 µM]	1.1%	39.8µM*	39.4%	-7.2%	-23.3%
COC(=O)c1sc(-c2ccccc2)cc1NC(=O)Nc1ccc(F)cc1	nt	?	89.1µM*	1.1%	-5.6%	?
COc1cc(/C=N\NC(=O)c2ccc(-c3ccccc3)cc2)cc(Br)c1O	-28.9%	-38.8%	?	39.8µM*	?	?
COc1ccccc1C(=O)NNC(=O)c1ccc2ccccc2c1	-0.7%	89.1µM*	18.3%	12.1%	-17.0%	36.5%
O=C1c2ccccc2C(=O)c2[nH]c(=O)[nH]c21	-14.9%[11.6 µM]	?	?	50.1µM*	31.6µM*	14.1µM*
Cc1ccc(/C=C2\SC(=S)N(/N=C/c3cc([N+](=O)[O-])ccc3O)C2=O)o1	35.5µM*	20µM*	50.1µM*	8.91µM*	10µM*	4.47µM*
COc1ccc2oc(=O)c(-c3nc4ccc(C)cc4[nH]3)cc2c1	nt	-2.6%[60.1 µM]	1.0%	-18.7%	-11.0%	17.5%
COc1cccc(-c2cc(C(=O)N3CCN(S(=O)(=O)c4ccc(Br)cc4)CC3)[nH]n2)c1	-5.5%	-5.8%	-15.4%	-12.9%	16.7%	-2.3%
COc1ccc(C(=O)Oc2ccc(C(c3c(C)[nH][nH]c3=O)c3c(C)[nH][nH]c3=O)cc2OC)cc1	nt	-13.7%	-13.0%	-0.2%	-0.8%	?
Cc1cc(C)c(S(=O)(=O)/N=C2\C=CC(=O)C(Cl)=C2)c(C)c1	-33.7%	?	-20.5%	35.5µM*	?	?
N#Cc1ccc(-c2cccs2)nc1SCc1c(F)cccc1Cl	nt	-6.1%	-16.8%	32.2%	-26.8%	-18.8%
COc1ccccc1N1CCN(S(=O)(=O)c2ccc(F)c(C(=O)Nc3ccc(Cl)cc3C(F)(F)F)c2)CC1	nt	-8.5%[60.1 µM]	6.8%	-28.4%	-25.4%	11.8%
